High-throughput results (PubChem)
CendR NRP1 mod: modulators of CendR peptide binding to NRP-1, primary screen, biochemical, fluorescence polarization, uHTS | FAM-RPARPAR peptide binding to NRP-1 | inhibition, % at 25 µM | actives 0.85% (n = 360,000) | AID 602438, 2012;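 active = inhibition or corrected inhibition above about 18%, plus a signal ratio from 0.5 to 1.5, limit read from the data, passing the limit was not always enough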
ADAM17 inh: ADAM17 inhibitors, primary screen, biochemical, QFRET | Disintegrin and metalloproteinase domain-containing protein 17 (Homo sapiens), P78536 | recombinant ADAM17, EDANS/DABCYL FRET peptide cleavage | inhibition, % at 6.95 µM | actives 0.83% (n = 370,000);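 active = inhibition above the mean of compounds lying between control limits plus 3 SD, set per campaign, cut at about 8.5% in these data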;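 also: 0% = DMSO-only wells as the low control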
sPLA2-III inh: human group III sPLA2 inhibitors, primary screen, biochemical, QFRET, BODIPY PC-A2 liposome substrate. actives 0.56% (n = 370,000). QFRET BODIPY PC-A2 liposome hydrolysis, fluorescence. inhibition, % at 12.2 µM;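 active = inhibition above mean plus 3 SD of compounds lying within the high and low control bounds, cut at about 19% in these data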;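 also: 0% = median of test compound wells and 100% = no enzyme DMSO wells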
ADAM10 inh: human ADAM10 inhibitors, primary screen, biochemical, QFRET, HTS; Disintegrin and metalloproteinase domain-containing protein 10 (Homo sapiens), O14672; recombinant ADAM10, EDANS/DABCYL FRET peptide cleavage, 3 h; inhibition, % at 7 µM; actives 0.62% (n = 370,000); AID 720582, 2013;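 active = inhibition above a per-campaign cutoff equal to the mean of compounds falling between control-based bounds plus 3 SD, cut at about 20% in these data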;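 also: 0% = DMSO wells while the 100% control is not disclosed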
Target sequence (O14672 214-748 limits assumed): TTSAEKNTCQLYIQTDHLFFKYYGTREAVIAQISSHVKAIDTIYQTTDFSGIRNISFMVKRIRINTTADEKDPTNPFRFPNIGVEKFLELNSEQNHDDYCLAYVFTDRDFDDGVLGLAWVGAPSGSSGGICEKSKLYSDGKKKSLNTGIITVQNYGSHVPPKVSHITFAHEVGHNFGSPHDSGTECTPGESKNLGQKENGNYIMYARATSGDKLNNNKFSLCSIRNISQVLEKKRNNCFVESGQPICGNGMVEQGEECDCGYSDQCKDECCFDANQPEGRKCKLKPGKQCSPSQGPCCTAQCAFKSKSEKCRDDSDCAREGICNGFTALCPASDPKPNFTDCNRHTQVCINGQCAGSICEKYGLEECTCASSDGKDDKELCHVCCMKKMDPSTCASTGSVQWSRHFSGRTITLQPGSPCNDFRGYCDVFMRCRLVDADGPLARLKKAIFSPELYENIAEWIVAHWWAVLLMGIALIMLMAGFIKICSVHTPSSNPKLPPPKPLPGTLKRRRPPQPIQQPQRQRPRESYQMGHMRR
proKLK7 act: proKLK7 zymogen activators, primary screen, biochemical, fluorescence intensity; AID 652039, 2013; activation, % at 7 µM; purified proKLK7, EDANS-DABCYL substrate fluorescence; 100% is mature enzyme control, 0% vehicle; Kallikrein-7 (Homo sapiens), P49862; actives 0.9% (n = 370,000);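 active = activation above the mean of all tested compounds plus 3 SD, computed per campaign excluding outliers beyond control limits, cut at about 13% in these data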
sPLA2 confirm: human group III sPLA2 inhibitors, confirmation, biochemical, QFRET, triplicate; shares compounds with sPLA2-III inh; recombinant hGIII-sPLA2, BODIPY PC-A2 QFRET fluorescence; inhibition, % at 12.2 µM; actives 34% (n = 2,000); AID 743280, 2014;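 active = mean inhibition across triplicates above the hit cutoff set in the earlier primary screen, cut at about 19% in these data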;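 also: 0% = enzyme with DMSO and 100% = DMSO wells lacking enzyme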
BODIPY interf: 535nm fluorescence optical interference, confirmation, artefact control for HGIII-sPLA2 inhibitor project, biochemical, QFRET. actives 8.5% (n = 2,000). shares compounds with sPLA2-III inh. BODIPY FL product fluorescence interference. inhibition, % at 12.2 µM;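 active = average inhibition above the solvent-only control mean plus 3 SD, cut at about 6% in these data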;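 also: 0% = DMSO with substrate plus product and 100% = DMSO with substrate alone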
535nm interf DR: 535nm fluorescence optical interference, dose response, artefact control for HGIII-sPLA2 inhibitor project, biochemical, QFRET. AID 743455, 2014. BODIPY FL product fluorescence interference, cell-free. shares compounds with sPLA2-III inh. 240 tested, under 10 active. IC50, µM;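 active = IC50 at or below 10 µM; inactive = IC50 above 10 µM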
Active calls of the source: *; i = inactive; x = no result given. Most compounds without a hit are left out; they make up all but 3.4% or so of the library.

SMILES | CendR NRP1 mod | ADAM17 inh | sPLA2-III inh | ADAM10 inh | proKLK7 act | sPLA2 confirm | BODIPY interf | others
Cc1cccc(-n2c(-c3ccoc3C)n[nH]c2=S)c1 | 0.6 | -4.2 | 19.9* | 3.3 | 0.4 | 35.6* | -0.8 | 535nm interf DR=>122
CCc1ccc2cccc3c2c1N=CN3C | 11.1 | -1.7 | 22.3* | -7.2 | -0.8 | 21.6* | 4.0
COC(=O)c1cc2c(c3c4cc(C#N)ccc4n(S(=O)(=O)c4ccc(C)cc4)c13)C(=O)N(C)C2 | x | -5.7 | 3.6 | -16.4 | -0.1 | x | x
C/C(=N\NC(=O)c1ccc(CN2CCc3ccccc3C2)cc1)c1ccccc1O | 0.1 | 0.2 | 32.8* | -3.4 | -5.7 | 24.3* | -21.3
Cc1onc(C(=O)N2CCN(C(c3ccc(Cl)cc3)c3ccc(Cl)cc3)CC2)c1[N+](=O)[O-] | x | 6.1 | -35.6 | 15.0 | x | x | x
COc1ccc2[nH]c3c(Cl)ncnc3c2c1 | 0.1 | -4.4 | 7.1 | -10.2 | 0.5 | x | x
c1ccc(CSc2ccc(-c3ccc4c(c3)OCO4)nn2)cc1 | -0.1 | -6.9 | 22.8* | -0.5 | -0.1 | 1.5 | -7.2
NC(=S)Nc1cccc2cc3ccccc3cc12 | 69.3 | -142.1 | 10.1 | -452.2 | 5.8 | x | x
COc1ccc(OC)c(N/C(N)=N/c2nc(C)cc(C)n2)c1 | 8.2 | -4.6 | 13.2 | -4.2 | -0.3 | x | x
C=CCOC(=O)C1=C[C@H](C2CCCCC2)C[C@H](OCc2ccc(CO)cc2)O1 | -9.4 | -2.7 | 1.7 | 5.6 | -0.4 | x | x
CN(C)CCCNc1oc(-c2ccccc2)nc1C#N | 4.7 | -179.8 | -1.1 | i | 12.6 | x | x
CC1CC(C)CN(CCCNS(=O)(=O)c2cc3c(cc2Br)CCN3C(=O)C2CC2)C1 (centres undefined) | x | 3.7 | -3.2 | 2.4 | 0.3 | x | x
COCC(=O)N(Cc1ccccc1)c1ccccc1C(=O)Nc1cc(OC)ccc1OC | x | -0.5 | 11.5 | -11.9 | -0.5 | x | x
COCCCNC(=O)CN(Cc1ccc(Cl)cc1)S(C)(=O)=O | 2.0 | -4.7 | 20.6* | 0.0 | 0.4 | 5.6 | -6.8
COC(=O)C(NC(C)=O)(Nc1ccc(C)cn1)C(F)(F)F (centres undefined) | 5.3 | -10.1 | 19.6* | 4.2 | -0.2 | 4.5 | -5.7
O=[N+]([O-])c1ccccc1CNC(Cc1ccccc1)c1ccccc1 (centres undefined) | 9.3 | -4.3 | 23.5* | -6.2 | -0.2 | 2.4 | -11.2
COCCCNC(=O)Cn1nc(Cc2ccncc2)c2ccccc2c1=O | x | -1.5 | 0.2 | -4.6 | 0.4 | x | x
S=c1[nH]nc(-c2ccc(Cl)cc2Cl)n1-c1ccccc1 | 14.7 | 4.5 | 16.2 | 18.5 | -0.3 | x | x
Cc1ccc(C)c(N2CCN(C(=O)c3ccc(CS(=O)Cc4ccc(Cl)cc4)o3)CC2)c1 (centres undefined) | 5.3 | 5.2 | -13.4 | 10.8 | 0.1 | x | x
COC(=O)c1ccc(NC(=O)CCN2CCOCC2)cc1 | 11.3 | -2.9 | 22.0* | -4.6 | -0.2 | -11.4 | -4.5
Cc1cccc(N2CCN(S(=O)(=O)c3c(C)noc3/C=C/N(C)C)CC2)c1C | 0.3 | -4.8 | 27.1* | 3.9 | 0.2 | 23.7* | -4.9
COc1ccc(C(=O)CSc2nnc(-c3ccccc3)n2-c2ccc(Cl)cc2)cc1 | x | 2.1 | -8.2 | -0.3 | 0.9 | x | x
CC1=C(C(=O)N(C)C)CC(CC(=O)NC2CCCCC2)C(=O)N1CCCN1CCCC1=O (centres undefined) | 8.6 | -2.0 | 21.5* | -25.0 | 0.6 | 0.2 | -7.7
O=C(NC(=S)Nc1ccccc1N1CCCC1)c1ccc([N+](=O)[O-])cc1 | -3.4 | -0.2 | 31.4* | 10.4 | -0.1 | 33.5* | 3.9 | 535nm interf DR=>122
Cc1c(NC(=O)C2CCCN(S(=O)(=O)c3ccc(C(C)(C)C)cc3)C2)c(=O)n(-c2ccccc2)n1C (centres undefined) | x | 0.3 | 0.0 | -4.5 | -0.3 | x | x
SMILES | CendR NRP1 mod | ADAM17 inh | sPLA2-III inh | ADAM10 inh | proKLK7 act | sPLA2 confirm | BODIPY interf | others
Cn1c(CSCc2ccccc2)n[nH]c1=S | 4.2 | 2.0 | 31.7* | -0.1 | -0.3 | 7.0 | -0.3
Cc1cc(C)n(CC(O)COc2ccccc2[N+](=O)[O-])n1 (centres undefined) | -3.1 | -2.2 | 21.7* | -5.0 | 0.6 | -5.5 | -7.1
Cc1cccn2c(=O)c3cc(C(=O)NCc4ccc(F)cc4)c(=N)n(CCCN4CCOCC4)c3nc12 | -12.6 | -283.6 | 2.8 | i | 2.5 | x | x
Cc1cc(NC(=O)c2ccc(NS(=O)(=O)c3ccccc3F)cc2)no1 | x | 0.7 | 0.8 | -11.0 | 0.0 | x | x
COc1ccccc1NC(=S)NNC(=O)c1nn(C)cc1Cl | 2.4 | -3.0 | 30.8* | 10.2 | -0.5 | 38.4* | 2.6 | 535nm interf DR=>122
CN(C)c1ccc(-c2cc(O)c3ncccc3c2)cc1 | 7.3 | -1.6 | 26.5* | -1.1 | 1.6 | 17.7 | -7.0
Cc1ccc(CNC(=O)O[C@H]2CC[C@@]34CCCN3C(=O)CCC[C@H]4[C@H]2C)o1 | x | -6.5 | 3.4 | -6.7 | x | x | x
O=C(Nc1ccc([N+](=O)[O-])cn1)c1cccnc1 | 0.7 | -5.3 | 19.5* | 3.9 | 0.1 | 4.9 | -4.0
CCCNC(=O)c1ccc2c(=O)c(O)c(-c3ccc(Cl)c([N+](=O)[O-])c3)[nH]c2c1 | 6.8 | -20.4 | 19.6* | -61.8 | 1.1 | -7.9 | -1.1
COc1ccc(NC(=O)COc2ccc(/C=C/c3cccc[n+]3C)cc2OC)cc1 | 4.6 | -6.3 | -0.3 | -15.5 | 3.8 | x | x
O=C(NC1CCCCN(Cc2cccc(Cl)c2)C1=O)c1cccs1 (centres undefined) | x | 7.1 | 6.6 | 9.5 | 0.0 | x | x
